Screens deposited in PubChem BioAssay by National Center for Advancing Translational Sciences (NCATS).
Only some compounds are listed: those with a hit (about 0.43% of all), similar ones and a draw of the others.
GLA spleen mod: qHTS Assay for Inhibitors and Activators of Human alpha-Galactosidase From Spleen Homogenate; Alpha-galactosidase A (Homo sapiens), P06280; human spleen homogenate, 4MU-alpha-Gal fluorescence, 40 min; Potency, µM (highest dose often 80 µM), for inactives: top-dose activity change, negative = inhibition, most hits filed as inhibitors; 240,000 compounds, 0.008% hits;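 further: potency means the concentration at half of the fitted maximal effect; 0% = enzyme with vehicle and -100% = no enzyme basal signal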
Target sequence (P06280 32-429 limits assumed): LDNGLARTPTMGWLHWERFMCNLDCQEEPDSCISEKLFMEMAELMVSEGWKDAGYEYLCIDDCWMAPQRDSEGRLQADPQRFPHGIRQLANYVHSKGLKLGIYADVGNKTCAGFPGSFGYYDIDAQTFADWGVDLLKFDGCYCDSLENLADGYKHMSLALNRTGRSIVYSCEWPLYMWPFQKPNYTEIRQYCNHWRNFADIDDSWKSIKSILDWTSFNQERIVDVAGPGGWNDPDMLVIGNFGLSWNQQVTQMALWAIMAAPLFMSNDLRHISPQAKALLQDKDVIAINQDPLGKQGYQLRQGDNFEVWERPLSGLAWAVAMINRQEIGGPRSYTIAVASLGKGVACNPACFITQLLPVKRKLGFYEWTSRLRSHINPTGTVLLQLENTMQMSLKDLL
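Human spleen homogenate (1 ug) was the enzyme source, with 4-methylumbelliferyl-alpha-D-galactopyranoside (1 mM final) in pH 5.0 citrate buffer with 0.01% Tween-20. Compounds were titrated; after 40 min at 37C, NaOH/glycine stop, 4-MU fluorescence read; AC50 from Hill fits.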
N370S GC: qHTS Assay for Inhibitors and Activators of N370S glucocerebrosidase as a Potential Chaperone Treatment of Gaucher Disease | Lysosomal acid glucosylceramidase (Homo sapiens), P04062 | N370S GC spleen homogenate, 4MU-glucoside fluorescence | Potency, µM (highest dose often 59.4 µM), without a hit: at the top dose activity change, negative = inhibition, usual class: inhibitors | 330,000 compounds, 0.092% hits;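 further: potency means the concentration at half of the fitted maximal effect; 0% = full enzyme activity and -100% = no enzyme basal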
GAA inh: qHTS Assay for Inhibitors of Human alpha-Glucosidase as a Potential Chaperone Treatment of Pompe Disease; Lysosomal alpha-glucosidase (Homo sapiens), P10253; purified human GAA, 4-MU-alpha-glucoside fluorescence; Potency, µM (titrated, usually from 76.9 µM), for the others: at the top dose activity change, negative = inhibition, most hits filed as inhibitors; 200,000 compounds, 0.005% hits; AID 1466, 2008;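 further: potency means the concentration at half of the fitted maximal effect; plate controls were uninhibited enzyme wells for no effect and no-enzyme background for full effect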
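AC50 values come from Hill fits of compound titrations (up to 77 uM) against 4 nM human enzyme. Substrate 4-methylumbelliferyl-alpha-D-pyranoside at 400 uM, pH 5.0 citrate buffer, 20 min room temperature; fluorescence Ex 365/Em 440 after alkaline stop.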
GLA inh pH 4.5: qHTS Assay for Inhibitors of Human alpha-Galactosidase at pH 4.5; activity change, negative = inhibition, % at 105 µM; Alpha-galactosidase A (Homo sapiens), P06280; AID 1467, 2008; 230,000 tested, under 10 active; purified enzyme, 4-MU-alpha-Gal fluorescence, pH 4.5;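 further: 0% = full activity with enzyme and -100% = basal without enzyme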
aGlu spleen mod: qHTS Assay for Inhibitors and Activators of Human alpha-Glucosidase From Spleen Homogenate; Lysosomal alpha-glucosidase (Homo sapiens), P10253; human spleen homogenate, 4-MU-alpha-glucoside fluorescence; Potency, µM (series often up to 79.9 µM), for inactives: at the highest dose activity change, negative = inhibition, hits mostly inhibitors; 240,000 compounds, 0.006% hits;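 further: potency means the concentration at half of the fitted maximal effect; 0% = enzyme with vehicle and -100% = no enzyme basal signal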
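AC50 values come from Hill-equation fits of concentration-response data, normalized to no-enzyme and full-activity controls. Enzyme source: 1 ug human spleen homogenate; 1 mM fluorogenic 4-MU glucoside, pH 5.0 citrate buffer, 37 C, 40 min.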
GAA glycogen: qHTS Assay for Inhibitors and Activators of Human alpha-Glucosidase Cleavage of Glycogen | AID 2100, 2009 | 300,000 compounds, 0.38% hits | Potency, µM (series often up to 76.4 µM), without a hit: top-dose activity change, negative = inhibition, usual class: inhibitors | recombinant GAA, glycogen substrate, Amplex Red glucose oxidase fluorescence;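 further: potency means the concentration at half of the fitted maximal effect; 0% = full enzyme reaction and -100% = no-enzyme basal signal; the screen sought inhibitors and activators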
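qHTS, 1536-well; enzyme 4 nM final; cpd up to 77 uM; substrate bovine liver glycogen 30 ug; 50 mM citrate/phosphate pH 5.0, 0.01% Tween-20; 37 C, 40 min; Amplex Red detection 45 min RT; Hill fit → AC50.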
* hit, by the source's call; ? = inconclusive; . = no result shown; ! = not confirmed by another sample; [ ] = dose if it differs, or a comment. The call rests on the fitted dose curve; in most records, active means well fitted curve in the direction sought with a large enough effect; inconclusive means small, poorly fitted or top-dose-only effect, or another doubt; inactive means no such curve, though single readings can be large; an effect the other way counts as inactive or inconclusive.

SMILES | GLA spleen mod | N370S GC | GAA inh | GLA inh pH 4.5 | aGlu spleen mod | GAA glycogen
Cc1nc(NS(=O)(=O)c2ccccc2)sc1NC(=O)OCCN(C)C | 1% | 4% | -5% | 3 | -5% | 25µM*
CN(CCC1CCOCC1)C(=O)C1CCC(=O)N(CCc2ccccc2)C1 (stereo not given) | . | 1% | . | . | . | 4%[76.3 µM]
Cc1ccccc1-c1ccc(C=Nc2c(C)n(C)n(-c3ccccc3)c2=O)o1 | 3% | 4% | -11% | -3 | 4% | 16µM*
CC(C)ON(CC(=O)NO)S(=O)(=O)c1ccc(-c2ccccc2)cc1 | -3% | -10% | . | . | 2% | .
C=CCc1c(C)nc(-c2ccccc2)nc1N/N=C/c1ccccc1 | 0% | 16µM* | -5% | 3 | -5% | -21%
CC(=O)OCC1OC(C#Cc2ccc(C)cc2C)C=CC1OC(C)=O (stereo not given) | 1%[17.5 µM] | 3%[12.8 µM] | . | . | 7%[17.4 µM] | .
Oc1ccc(/C=N/Nc2ccnc3cc(Cl)ccc23)cc1O | 7% | -11% | . | -1 | 0% | 45µM*
Cc1ccc(NC(=S)NNC(=O)c2cn(C)nc2C)cc1 | -12% | 1% | -3% | -1 | 2% | 28µM*
COC(=O)CNC(=O)C1CCN(S(=O)(=O)c2cccc3nsnc23)CC1 | . | -27% | . | . | . | 11µM*!
CCOC(=O)c1c(N)sc2c1CCC(C)C2 (stereo not given) | 2% | 3%[2.35 µM] | -3% | -15 | 1% | ?
C=CCN=c1scc(C)n1/N=C/c1ccc(O)c(O)c1 | -5% | -20% | -12% | -6 | -20% | ?
Cc1c(NS(=O)(=O)c2ccccc2)cc(C(C)C)c(O)c1S(=O)(=O)c1ccc(Cl)cc1 | . | . | . | . | . | 11µM*
CC(C)C[C@H](NC(=O)[C@@H](Cc1c[nH]c2ccccc12)NC(=O)[C@H](Cc1ccc(O)cc1)NC(=O)[C@H](CO)NC(=O)[C@H](Cc1c[nH]c2ccccc12)NC(=O)[C@H](Cc1cnc[nH]1)NC(=O)[C@@H]1CCC(=O)N1)C(=O)N[C@@H](CCCN=C(N)N)C(=O)N1CCC[C@H]1C(=O)NCC(N)=O | -2% | -7% | . | . | 3% | .
C#CCOCCOCCOCCNc1nc(N2CCN(C(=O)CCCCCCCCCCNC(=O)[C@H]([C@@H](C)CC)n3cc(CCCCCN)nn3)CC2)nc(N2CCN(C(=O)CCCCCCCCCCNC(=O)[C@H]([C@@H](C)CC)n3cc(CCCCN=C(N)N)nn3)CC2)n1 | . | 18µM* | . | . | . | .
Cc1ccc(S(=O)(=O)NNC(=O)C(=O)NNc2ccccn2)cc1 | -1% | 5% | 0% | 6 | -8% | 3.5µM*
CCCOc1ccc(-c2nc(C#N)c(NCCCn3ccnc3)o2)cc1 | 3% | -14% | 3% | -1 | 8% | 31µM*
O=C(NCCN1CCOCC1)C1(C(F)(F)F)C/C(=C\CCO)CCCO1 (stereo not given) | 9% | -6% | . | . | 1% | .
COC(=O)NC(c1cccc(C)c1)[C@]1(C(C)=O)CCCC1=O (stereo not given in full) | -15%[17.5 µM] | 3%[12.8 µM] | . | . | 0%[17.4 µM] | .
N[C@H](CSSC[C@@H](N)C(=O)O)C(=O)O | -18% | -12% | . | . | -4% | .
C=C(C)COc1ccc2c(C)c(CCC(=O)NC3CC3)c(=O)oc2c1 | . | 2% | . | . | . | .
Cc1ccc(C)c(N2CCN(S(=O)(=O)c3ccc4[nH]c(=O)c(=O)[nH]c4c3)CC2)c1 | 24% | 13µM* | -9% | 0 | -13% | -1%
Nc1nc(N2CCN(c3ccc(Cl)cc3)CC2)n[nH]1 | 1% | -7% | 10% | -15 | -14% | ?
COc1cccc(N2C(=O)CC(Nc3ccc(N4CCOCC4)cc3)C2=O)c1 (stereo not given) | 8% | -4% | 0% | 2 | -7% | 3.5µM*
CC(=O)/C(=N/Nc1cccc(C)c1)N1CCOCC1 | -1% | 5% | 0% | 2 | -2% | 18µM*
O=C1NCCCC2c3c(cc(Br)c(O)c3Br)OC12N1CCOCC1 (stereo not given) | 9% | -8% | -1% | 7 | -1% | -14%
Cc1ccc(O)c(NC(=O)c2ccco2)c1 | 11% | 1% | -2% | -9 | -1% | ?
CCCn1c(CNc2ccccc2O)nc2ccccc21 | 1% | -5% | -9% | -10 | -3% | 12µM*
NC(=O)c1ccc2nc(-c3ccc(Oc4ccc(Cl)cc4)cc3)[nH]c2c1 | -8% | -21% | . | . | -2% | .
